The entries come from a sample that favours hits as a whole.
Methyltransferases: Primary Screen for Target Class Profiling of Small Molecule Inhibitors of Methyltransferases; 25,000 tested, 3.9% active; purified enzyme, MTase-Glo SAH luminescence; active compounds read low; AID 1745853, 2022; calls only at 40 µM; call rule not given here
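Each enzyme was assayed with SAM and its substrate. SAH formation detected by MTase-Glo luminescence; single-point 40 uM screen[…].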
MTase-Glo ctr: Counterscreen for Target Class Profiling of Small Molecule Inhibitors of Methyltransferases. MTase-Glo coupled enzymes, SAH conversion luminescence, no MTase. shares compounds with Methyltransferases. AID 1745851, 2022. 180 tested, 6% active. Potency, µM (top dose mostly 57.3 µM), usual class: inhibitors; active means well fitted inhibition curve with a large enough effect; inconclusive means small, poorly fitted or top-dose-only effect
Of the large screens only hits and unclear results are named; the others gave an inactive call (follow-up assays come after a bar, where shown).

Cc1ccc(NC(=O)N2Cc3ccccc3-n3cccc3C2C)c(C)c1 (centres undefined)	none
CC(=O)N(C1CC1)C1CCOC2(CCNCC2)C1 (centres undefined)	none
COc1ccc(-c2cc3c(cn2)CN(C)CCN3)cn1	Methyltransferases active | MTase-Glo ctr inactive
CC[C@@H](CO)NC(=O)[C@@H]1C=C2c3cccc4c3c(cn4C)C[C@H]2N(C)C1	Methyltransferases active
CCC1c2cccn2-c2ccccc2CN1C(=O)Nc1cc(Cl)ccc1OC (centres undefined)	none
COCCCNC(=O)N1Cc2ccccc2-n2cccc2C1c1ccc(N(C)C)cc1 (centres undefined)	none
CNC1CCc2ccccc21 (centres undefined)	Methyltransferases active | MTase-Glo ctr inactive
COc1ccc(NC(=O)N2Cc3ccccc3-n3cccc3C2c2ccccc2)c(OC)c1 (centres undefined)	none
CO[C@H]1CC=C2CCN3CCC4=C(CC(=O)OC4)[C@]23C1	none
c1ccc2c(c1)OCC(C1=NCCN1)O2 (centres undefined)	none
CC1CCCC(=O)CCC/C=C/c2cc(O)cc(O)c2C(=O)O1 (centres undefined)	Methyltransferases active
Cc1ccc(NC(=O)N2Cc3ccccc3-n3cccc3C2C)cc1C (centres undefined)	none
CCOCCCNC(=O)N1Cc2ccccc2-n2cccc2C1c1cccc(Cl)c1 (centres undefined)	none
COc1ccccc1-c1cc([C@H]2CN3CC[C@H]2C[C@@H]3CNC(=O)N2CCOCC2)n(C)n1	none
COc1ccc(NC(=O)N2Cc3ccccc3-n3cccc3C2c2ccc(N(C)C)cc2)cc1OC (centres undefined)	none
CC(C)C1(OO)C=C2C(=O)CC3C(C)(C(=O)O)CCCC3(C)C2CC1 (centres undefined)	none
CC[C@@]1(O)C(=O)OCc2c1cc1n(c2=O)Cc2cc3c(OC)cccc3nc2-1	none
Cc1cccc(NC(=O)N2Cc3ccccc3-n3cccc3C2c2cccs2)c1C (centres undefined)	none
COc1ccccc1NC(=O)N1Cc2ccccc2-n2cccc2C1c1cccc(Cl)c1 (centres undefined)	none
Cc1ccccc1NC(=O)N1Cc2ccccc2-n2cccc2C1c1ccc(N(C)C)cc1 (centres undefined)	none
CNc1ccc2oc(C[C@H]3O[C@@]4(CC[C@H]3C)O[C@H]([C@H](C)C(=O)c3ccc[nH]3)[C@H](C)C[C@H]4C)nc2c1C(=O)O	Methyltransferases active
NC(=O)c1ncn2c1CN=C(c1ccccc1Br)c1cc(F)ccc1-2	none
CCCN1CCO[C@@H]2c3cc(O)ccc3OC[C@H]21	none
CCc1ccc(NC(=O)N2Cc3ccccc3-n3cccc3C2C)cc1 (centres undefined)	none
CSc1ccc(C2c3cccn3-c3ccccc3CN2C(=O)NC(C)C)cc1 (centres undefined)	none
O=C(NCc1ccc(F)cc1)N1Cc2ccccc2-n2cccc2C1c1cc(F)cc(F)c1 (centres undefined)	none
COC1CCCC(C)OC(=O)Cc2cc(O)cc(O)c2C(=O)C1 (centres undefined)	none
COc1ccc(C2c3cccn3-c3ccccc3CN2C(=O)Nc2ccc3c(c2)OCCO3)cc1OC (centres undefined)	none
CCCN(CCC)[C@@H]1CCc2cccc(O)c2C1	none
COc1cccc(CNC(=O)N2Cc3ccccc3-n3cccc3C2c2cccs2)c1 (centres undefined)	none
CCc1ccc(C2c3cccn3-c3ccccc3CN2C(=O)NC2CCCC2)cc1 (centres undefined)	none
C[C@@H](N)Cc1cnc[nH]1	none
CC(=O)NC[C@H]1C[C@@H]2CCN1C[C@@H]2c1cc(-c2ccc3ccccc3c2)nn1C	Methyltransferases active | MTase-Glo ctr inconclusive
Cc1ccc(Cl)cc1NC(=O)N1Cc2ccccc2-n2cccc2C1c1ccccc1C (centres undefined)	none
